AmpC no deterg: qHTS Inhibitors of AmpC Beta-Lactamase (assay without detergent); P00811; AmpC nitrocefin hydrolysis, absorbance 480 nm, 0.0001% Triton; Potency, µM (top dose mostly 57.1 µM), without a hit: top-dose activity change, negative = inhibition, most hits filed as inhibitors; 330,000 compounds, 0.52% hits; AID 485341, 2010;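 note: potency is the fitted concentration of half-maximal effect; plate controls were no compound for no effect and no enzyme for full effect; nearly all actives have a fitted effect of over 20% in size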
Target sequence (P00811 whole entry, looked up): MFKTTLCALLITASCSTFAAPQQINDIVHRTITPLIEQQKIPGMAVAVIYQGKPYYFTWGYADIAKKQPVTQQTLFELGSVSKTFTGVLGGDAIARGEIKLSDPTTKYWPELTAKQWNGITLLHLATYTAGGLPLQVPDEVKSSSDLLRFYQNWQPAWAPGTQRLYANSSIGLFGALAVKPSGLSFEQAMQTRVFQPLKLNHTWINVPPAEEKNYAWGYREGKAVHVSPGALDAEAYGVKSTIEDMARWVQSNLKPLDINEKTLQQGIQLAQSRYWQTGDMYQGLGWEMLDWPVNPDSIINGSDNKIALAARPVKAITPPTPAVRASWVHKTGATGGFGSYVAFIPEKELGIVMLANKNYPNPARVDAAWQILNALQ
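20 mM phosphate pH 7.0 + 0.01% (detergent screen) or 0.0001% Triton X-100; 5.3 nM AmpC reagent; cpd preinc 15 min RT; nitrocefin (800 uM stock) to start; A480 q20 s × 4 min; Activity was normalised to no-enzyme and no-compound control wells.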
FMDV antiviral: High Throughput Screening for Foot and Mouth Disease Virus Antivirals. FMDV antiviral cell-based qHTS. Potency, µM (series often up to 57.9 µM), for inactives: top-dose activity change, negative = inhibition, most hits filed as inhibitors. 410,000 compounds, 1.2% hits; calls by dose curve; tested in HEK293T cells; note: read-out not given here; potency is the fitted concentration of half-maximal effect; nearly all actives have a fitted effect of over 45% in size
AmpC inh detg: qHTS Inhibitors of AmpC Beta-Lactamase (assay with detergent); Potency, µM (series often up to 114 µM), inactives show top-dose activity change, negative = inhibition, hits mostly inhibitors; AmpC hydrolysis of nitrocefin, absorbance 480 nm, 0.01% Triton; P00811; 370,000 compounds, 0.041% hits;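 note: potency is the fitted concentration of half-maximal effect; 0% = no-compound wells and -100% = no-enzyme wells; nearly all actives have a fitted effect of over 25% in size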
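AmpC (5.3 nM in the dispensed reagent) in 20 mM phosphate pH 7.0 with 0.01% (detergent screen) or 0.0001% Triton X-100 was preincubated with compounds for 15 min at room temperature. Nitrocefin was then added from an 800 uM solution, and hydrolysis was followed at 480 nm.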
HCMV inh: qHTS Assay for inhibitors of the human cytomegalovirus (HCMV); activity change, negative = inhibition, % at 57.5 µM; HFF cells, HCMV-luciferase reporter, 72 h; hits give low values; AID 1259415, 2018; 410,000 compounds, 4.5% hits; in the data active = activity change below about -60%; inconclusive = no clear call, values can overlap the other calls; inactive = above about -39%
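Human foreskin fibroblasts infected with luciferase-reporter HCMV at MOI 1 PFU/cell, compounds at two doses. Luciferase measured 72 h post infection; normalized to buffer-only basal and Salinomycin (10uM) controls.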
HCV inhibitor: qHTS Assay for Inhibitors of Hepatitis C Virus (HCV). AID 651820, 2012. 340,000 compounds, 3.4% hits. Potency, µM (top dose mostly 41.8 µM), for the others: top-dose activity change, negative = inhibition, usual class: inhibitors. Huh7.5.1 HCVcc-Cre infection, luciferase reporter, 44 h; note: potency is the fitted concentration of half-maximal effect
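1,000 cells/well; 4 h culture; + compound; + HCVcc-Cre (~0.5 moi); 44 h; luciferase substrate, RT 15 min; read 15 sec.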
* marks the source's active call; other numbers are inactive results; ? = inconclusive; . = no result shown; [ ] = another dose, or the depositor's remark. Hits are enriched below; roughly 7.3% of the tested compounds scored in any of these assays. Unless noted, calls come from the whole dose curve; as a rule, active = well fitted curve in the direction sought with a large enough effect; inconclusive = small, poorly fitted or top-dose-only effect, or another doubt; inactive = no such curve, though single readings can be large; an effect the other way counts as inactive or inconclusive. Unless noted, % is set by controls: 0 for no effect and ±100 for the full control effect.

SMILES | AmpC no deterg | FMDV antiviral | AmpC inh detg | HCMV inh | HCV inhibitor
CC(NC(=O)C1CCOCC1)c1nnc2n1CCN(Cc1ccc(F)cc1)CC2 (stereo not drawn) | . | -11% | . | . | .
COc1ccc(-n2cc(-c3ccccc3)[n+]3c2CCCCC3)cc1 | -3%[11.4 µM] | ? | 0% | -90* | ?
Cc1cc(N2CCN(C(=O)c3ccco3)CC2)n2nc(C)c(-c3ccc(Cl)cc3)c2n1 | -23% | . | ? | . | .
COc1ccc(/C=C(\C#N)C(=O)N2COCC2(C)C)cc1 | -11% | 13% | -7% | -28 | -1%
Cc1cccc(-c2nc(CN3CCCC(C(=O)NC4CCCCC4)C3)c(C)o2)c1 (stereo not drawn) | 215% | ? | -8% | -21 | 32µM*
O=C(CCS(=O)(=O)c1nc(-c2ccc3c(c2)OCO3)cc(C(F)(F)F)n1)Nc1ccc(F)c(Cl)c1 | . | ? | 1% | -100* | .
COc1cccc2cc(/C(=N/O)c3ccc(Br)cc3)oc12 | -24%[2.29 µM] | -19% | 3% | -66* | -29%
CCOC(=O)c1cnc(-n2nc(C)cc2C)nc1NCc1ccccc1 | 69% | 28µM* | 0% | -73* | ?
Cc1cccc(NC(=O)C(NS(=O)(=O)c2ccc3c(c2)oc(=O)n3C)C(C)C)c1 (stereo not drawn) | . | 13% | -9% | 10 | .
CCCCNS(=O)(=O)c1ccc(S(=O)(=O)NCc2ccncc2)cc1 | -12% | . | 0% | -72* | 10µM*
COc1ccccc1-c1c(C)c(C)nc(N)c1C#N | -3% | -1% | -10% | -72* | 13%
O=C1C=CC(=NN=C(c2ccccc2)c2ccccc2)C=C1 | . | 3% | . | -80* | .
COc1ccc(-c2cc(C(=O)Nc3c(C)nn(Cc4ccccc4)c3C)no2)cc1 | 3% | -15% | -15% | -21 | ?
CC(=O)c1ccc(-c2ccc3c4c(ccc3c2)OC(CNC(=O)C(C)N2CCOCC2)C4)s1 (stereo not drawn) | . | 2% | . | . | .
Cc1ccc(Nc2nc(-c3sc(C)nc3C)cs2)cc1 | 5% | 9% | -3% | ? | 5.6µM*
COc1cccc(CNC(=O)CCCn2ccc3cc(S(=O)(=O)N4CCCC4)ccc32)c1 | -21% | -14% | -11% | -26 | ?
CC(C)CCNC(=O)COc1ccc(N(C)S(=O)(=O)c2ccc(F)cc2)cc1 | 26% | -6% | ? | -87* | -7%
Cc1ccccc1-c1nc(S(=O)(=O)c2ccc(Br)cc2)c(NCc2cccnc2)o1 | 7% | 17% | 3% | 10 | 11µM*
Cc1nc(C)c(-c2ccc(SCC(=O)Nc3cccc(Cl)c3)nn2)s1 | 53% | ? | 4% | 7 | 10µM*
Cc1cccc(-n2cnc3cc(C(=O)NCC4CCCO4)ccc32)c1 (stereo not drawn) | . | -9% | . | -2 | .
Cc1cc(S(=O)(=O)N2CCN(Cc3ccc4c(c3)OCO4)CC2)cc(C)c1N1CCCC1=O | -12% | ? | -9% | -96* | 11%
COC1CC(=O)C2OC(c3ccccc3)OCC2O1 (stereo not drawn) | . | 3% | . | -25 | .
NN=C(c1ccccc1)c1ccccc1 | . | -5% | . | 26 | 10%
COC(=O)c1ccc(Cn2ccc(=O)[nH]c2=O)cc1 | . | -4% | . | -4 | 23%
O=C1CC(c2ccc3c(c2)OCCO3)Oc2ccccc21 (stereo not drawn) | -8% | 52% | -13% | 12 | -16%
SMILES | AmpC no deterg | FMDV antiviral | AmpC inh detg | HCMV inh | HCV inhibitor
CCC(Oc1ccccc1OC)C(=O)N1CC(=O)Nc2ccccc21 (stereo not drawn) | -25% | 1% | -2% | -74* | 15%
CCOC(=O)C(Nc1ccccc1NC(=O)OC(C)(C)C)C(=O)Nc1c(C)cccc1C (stereo not drawn) | . | . | . | -8 | .
COC(=O)[C@H]1C[C@@H](c2ccccc2)[C@H](C)C1(C)C | -16% | -9% | -1% | 5 | -1%
Cc1ccc2ncc(C(=O)c3ccc(C)c(C)c3)c(S(=O)(=O)c3ccc(F)cc3)c2c1 | . | -16% | 18% | -74* | .
Cc1ccc(NC(=O)COc2ccc(N(C)S(=O)(=O)c3ccc(F)cc3)cc2)cc1 | -28% | ? | -11% | -37 | ?
Cc1c(C(=O)N2CCCC2)oc2c1-c1nn(CC(=O)NCc3cccc(Br)c3)cc1CC2 | . | -18% | -4% | -27 | .
CCc1ccc(-n2c(=O)c3c4c(sc3n(CC(=O)c3ccc(F)cc3)c2=O)CCC4)cc1 | . | -21% | 0% | -88* | .
CCCC[C@H]1COCCS(=O)(=O)N1Cc1cccc([N+](=O)[O-])c1 | 2% | -1% | ? | -100* | -5%
COC(=O)c1ccccc1C(=O)N1CCCC(CNC(=O)c2ccc(F)cc2)C1 (stereo not drawn) | 6% | 10% | 8% | 15 | 11%
CC(C)c1ccc(C(CC(=O)c2ccc(Cl)cc2)C(=O)O)cc1 (stereo not drawn) | -16% | 1% | 0% | 45 | 19%
COc1ccc(OC)c(S(=O)(=O)N/N=C(/C)c2c[nH]c3ccccc23)c1 | -4% | 32% | -16% | 18 | 1%
Cc1ccc(OCCCN2C(=O)C(=O)c3cccc(C)c32)cc1 | -24% | -11% | -1% | 56 | -24%
COc1ccc(-c2c(C)c3ccc(O)c(CN4CCCC4)c3oc2=O)cc1 | . | -5% | 4% | 3 | .
Cc1ncc(CO)c(/C=N/NC(=S)Nc2ccc(F)cc2)c1O | -33% | 0% | ? | -12 | -19%
COc1ccc(OC)c(NC(=O)c2cnn(-c3ccc(C)cc3)c2C2CCNCC2)c1 | . | -2% | -3% | -17 | .
Cc1ccc([C@@H]2C[C@H]3[C@@H](CN2S(=O)(=O)c2ccc(Cl)cc2)C(=O)C[C@@H](c2ccc(Cl)cc2)N3S(=O)(=O)c2ccccc2C)cc1 | . | -24% | . | -22 | .
CCc1ccccc1NC(=O)CNC(=O)CNC(=O)c1cccs1 | -7% | -10% | 1% | ? | 11%
CCOC(=O)N1CCN(C(=O)CSCC(=O)Nc2nc(-c3ccc(C)cc3)cs2)CC1 | -5% | -21% | ? | 5 | 11µM*
O=C(Nc1ccc(Cl)c(S(=O)(=O)N2CCCCC2)c1)c1cccnc1 | -7% | 0% | -3% | 0 | 14µM*
Cc1ccc(C)c(N2CCN(C(=O)CCc3nnc4n(C)c(=O)c5ccccc5n34)CC2)c1 | . | -18% | 18% | 19 | .
COc1cccc2c(SCC(=O)N/N=C/c3ccc(O)cc3O)cc(C)nc12 | -1% | ? | -3% | 59 | ?
CCOC(=O)c1c(C)[nH]c(C(=O)N2CCc3cc(OC)c(OC)cc3C2)c1C | 78% | ? | 5% | 3 | 11µM*
O=C(CN1C2CCCC1CC(NC(=O)C1CCCCC1)C2)Nc1ccccc1C(F)(F)F (stereo not drawn) | 59% | ? | -3% | -33 | 10µM*
CCc1c(C)nc2ncnn2c1NCc1cccs1 | -15% | . | 0% | -69* | -22%

Assay outcomes: PubChem BioAssay, National Center for Advancing Translational Sciences (NCATS)
